Most compounds without a hit are left out; they make up all but 1.3% or so of the library.
E coli Lon inh = inhibitors of E. coli Lon protease; P0A9M0; purified E. coli Lon protease, fluorescence polarization; inhibition, % at 7.94 µM; 360,000 tested, 0.42% active; in the data active means inhibition above about 13%, passing the limit was not always enough
EBV gp42 inh = blocks Epstein-Barr virus glycoprotein 42 binding. AID 1085. Q1HVG2. Fluorescence polarization binding assay, mP read-out. 220,000 tested, 0.42% active. inhibition, % (tested at 21.74 µM); in the data active means inhibition above about 50%
Target sequence (Q1HVG2 whole entry, looked up): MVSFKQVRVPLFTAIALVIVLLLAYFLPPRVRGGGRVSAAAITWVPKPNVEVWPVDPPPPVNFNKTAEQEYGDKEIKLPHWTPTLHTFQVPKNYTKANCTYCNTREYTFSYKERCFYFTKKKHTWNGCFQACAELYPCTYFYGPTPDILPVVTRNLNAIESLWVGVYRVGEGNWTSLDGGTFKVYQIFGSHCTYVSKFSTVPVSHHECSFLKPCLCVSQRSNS
MEX-5 binding = C. elegans MEX-5 TCR-2 RNA binding activity; 300,000 tested, 0.38% active; AID 1832; Q9XUB2; activity score (negative = inhibition of binding), % at 10 µM; MEX-5/FITC-TCR2 RNA binding, fluorescence polarization; stronger effect = lower value;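 active means inhibition past about -25% in most replicates, and total fluorescence under double the plate's negative control median, limit read from the data; inconclusive means replicates evenly split on the limit, or fluorescence at least double controls; inactive means too little inhibition in most replicates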
BCLXL inh = inhibitors of human Bcl-xL. Q07817. GST-Bcl-xL / FITC-Bim BH3 peptide fluorescence polarization. inhibition, % at 10.9 µM. 320,000 tested, 0.7% active. AID 2129;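 active means inhibition above the mean of all tested compounds plus 3 SD, cutoff set per campaign, cut at about 30% in these data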;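 further: inhibitors lower millipolarization by displacing the labeled peptide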
GLD-1 RNA inh = GLD-1-TGE RNA interaction inhibition (C. elegans); 320,000 tested, 0.44% active; purified GLD-1 + fluorescein TGE RNA, fluorescence polarization; AID 2280; inhibition, % at 5.96 µM;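 active means percent inhibition above a per-plate cutoff, the plate mean of test compounds plus 3 SD, cut at about 30% in these data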
Target sequence (Q17339 whole entry, looked up): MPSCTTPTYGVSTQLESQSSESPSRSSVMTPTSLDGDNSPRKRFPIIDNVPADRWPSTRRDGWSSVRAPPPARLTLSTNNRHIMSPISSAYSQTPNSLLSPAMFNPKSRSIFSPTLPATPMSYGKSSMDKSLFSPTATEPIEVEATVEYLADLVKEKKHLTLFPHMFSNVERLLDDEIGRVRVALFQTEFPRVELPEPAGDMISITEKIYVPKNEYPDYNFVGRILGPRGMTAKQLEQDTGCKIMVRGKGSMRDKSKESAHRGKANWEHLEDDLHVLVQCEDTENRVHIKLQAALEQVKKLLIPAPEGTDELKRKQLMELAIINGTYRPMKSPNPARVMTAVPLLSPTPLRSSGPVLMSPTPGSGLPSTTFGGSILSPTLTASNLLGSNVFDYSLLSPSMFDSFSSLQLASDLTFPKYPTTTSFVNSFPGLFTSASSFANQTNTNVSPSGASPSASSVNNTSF
E coli Lon conf = E. coli Lon inhibition confirmation; AID 602230; inhibition, % at 7.94 µM; shares compounds with E coli Lon inh; purified E. coli Lon, fluorescence polarization; 1,400 tested, 31% active; in the data active means inhibition above about 16%
Each line names hits and unclear results; the compound was inactive in the other large screens (follow-up assays come after a bar, where shown).

COc1cc(C(=O)OCCc2cc3ccccc3c(=O)o2)cc(OC)c1OC	none (no result: EBV gp42 inh, MEX-5 binding)
CCOc1cc(N2CCOCC2)c(OCC)cc1NC(=O)C1CC(=O)N(c2ccc(C)cc2)C1 (configuration not stated)	none (no result: EBV gp42 inh, MEX-5 binding)
COc1cccc(NC(=O)COC(=O)c2ccc(F)cc2F)c1	none
O=C(NCCc1ccccc1)C1CCN(S(=O)(=O)N2CCCCCC2)CC1	E coli Lon inh 35 | E coli Lon conf 19
CCOc1cc(C(c2c(O)nc(SC)[nH]c2=O)c2c(O)nc(SC)[nH]c2=O)ccc1O	E coli Lon inh 49, BCLXL inh 84, GLD-1 RNA inh 68 (no result: EBV gp42 inh) | E coli Lon conf 41
CC(=O)c1ccc(NC(=O)CN2C(=O)NC3(CCc4ccccc43)C2=O)cc1 (configuration not stated)	E coli Lon inh 18.9 (no result: EBV gp42 inh, MEX-5 binding, BCLXL inh) | E coli Lon conf inactive
CCc1oc(C(=O)O)cc1CN(CC)CC	none
O=C1CSC(=S)N1Cc1cccs1	none (no result: EBV gp42 inh, MEX-5 binding, BCLXL inh, GLD-1 RNA inh)
CC(=O)N1CCN(c2nc(-c3ccco3)c3c(c2C#N)CC(C)(C)SC3)CC1	none
Cc1c(N)c(C(C)(C)C)cc(C(C)(C)C)c1[N+](=O)[O-]	none
CCCCNC(=O)C1(C)CCCCCN1Cc1cccc2c(OC)cc(C(=O)OCC)cc12 (configuration not stated)	none (no result: EBV gp42 inh, MEX-5 binding, BCLXL inh, GLD-1 RNA inh)
O=C(CN1CCN(c2ccc(O)cc2)CC1)Nc1ccc2c(c1)OCCCO2	none (no result: EBV gp42 inh, MEX-5 binding)
COCCCNC(=O)c1ccc2c(=O)n(Cc3ccc(OC)cc3)c(=O)[nH]c2c1	none
N=c1c(S(=O)(=O)c2ccccc2)cc2c(=O)n3ccccc3nc2n1C1CCCCC1	none (no result: EBV gp42 inh, MEX-5 binding, BCLXL inh, GLD-1 RNA inh)
Cc1ccc([C@H]2C(C(=O)O)=CC[C@@H](c3ccc(C(C)C)cc3)N2S(=O)(=O)c2ccc(C)cc2)cc1	E coli Lon inh 16.3 (no result: EBV gp42 inh, MEX-5 binding, BCLXL inh) | E coli Lon conf inactive
CC(=O)NC1CC2CCCC(C1)N2C(=O)Nc1c(C)cccc1C (configuration not stated)	none (no result: EBV gp42 inh, MEX-5 binding, BCLXL inh, GLD-1 RNA inh)
Cc1ccccc1NC(=O)NC(N)=O	none
O=C(Oc1ccc2c(c1)O/C(=C\c1ccncc1)C2=O)c1ccccc1	E coli Lon inh 24.4, BCLXL inh 80.6, GLD-1 RNA inh 75.4 | E coli Lon conf 31.6
CCN(CC)Cc1cc(O)c(CN(CC)CC)cc1O	E coli Lon inh 35, MEX-5 binding -39 (no result: BCLXL inh, GLD-1 RNA inh) | E coli Lon conf 30
CCN(CC)c1ccc(/C=C2\C(=O)c3ccc(C(=O)O)cc3C2=O)cc1	none (no result: MEX-5 binding)
Cc1cc2c(cc1C)NC(c1c(C)n(C)n(-c3ccccc3)c1=O)C1=C(CC(C)(C)CC1=O)N2 (configuration not stated)	E coli Lon inh 20, EBV gp42 inh 85, BCLXL inh 120, GLD-1 RNA inh 85 | E coli Lon conf inactive
CC(=O)Nc1nn(C)c2nc(C)cc(C)c12	none
O=C1C=C(Nc2ccccc2O)c2ccccc2C1=O	E coli Lon inh 43, BCLXL inh 83, GLD-1 RNA inh 99 | E coli Lon conf inactive
CCOC(=O)c1c2c(c(=S)n(-c3ccccc3)c1N)CCC2	E coli Lon inh 24.4 | E coli Lon conf inactive
N#CC(C#N)=C1C=C2C=C(N3CCCCCC3)CCC2CC1 (configuration not stated)	E coli Lon inh 151, MEX-5 binding inconclusive (no result: BCLXL inh, GLD-1 RNA inh) | E coli Lon conf inactive
C[C@@H]1CN([C@@H](C)CO)S(=O)(=O)c2ccc(Br)cc2O[C@H]1CN(C)C(=O)Nc1ccc(C(F)(F)F)cc1	none (no result: EBV gp42 inh, MEX-5 binding, BCLXL inh, GLD-1 RNA inh)
Brc1ccc(-c2cnnc(N3CCCC3)n2)cc1	E coli Lon inh 22.5 | E coli Lon conf inactive
O=C1NC2c3c(I)sc(I)c3C(=O)C2O1 (configuration not stated)	E coli Lon inh 105 (no result: EBV gp42 inh, MEX-5 binding, BCLXL inh, GLD-1 RNA inh) | E coli Lon conf 17
Cc1cccc(N=Nc2c(C)c(C#N)c(O)[nH]c2=O)c1	none
O=C(CCCn1c(=O)c2sccc2n(Cc2cc(=O)n3ccccc3n2)c1=O)NCc1ccco1	E coli Lon inh 15.4 | E coli Lon conf inactive
COc1ccc(N=Nc2nc3cc(Br)c(Br)cc3n2C)c(OC)c1	E coli Lon inh 162.9, EBV gp42 inh 117.9, BCLXL inh active, GLD-1 RNA inh 197.8 (no result: MEX-5 binding) | E coli Lon conf 127.9
COC(=O)c1ccccc1NC(=O)N[C@@H](C)C(=O)OC	E coli Lon inh 16.3 | E coli Lon conf inactive
C=CCN(CC=C)c1nc2ccccc2nc1C(C#N)C(=O)OC(C)C (configuration not stated)	E coli Lon inh 15.8 | E coli Lon conf inactive
O=C(N/N=C/c1ccc(-c2cccc([N+](=O)[O-])c2)o1)c1ccccc1O	none
CC(C)[C@H](NC(=O)OC(C)(C)C)C(=O)N1CCC(C(=O)N[C@@H](C)C(=O)Nc2ccc(F)cc2)CC1	E coli Lon inh 19 (no result: EBV gp42 inh) | E coli Lon conf inactive
COc1cccc2c1C(=O)c1c(O)c3c(c(O)c1C2=O)C[C@@](O)(C(C)=O)C[C@@H]3O[C@H]1C[C@H](N)[C@H](O)[C@H](C)O1	E coli Lon inh active, EBV gp42 inh active (no result: MEX-5 binding, BCLXL inh, GLD-1 RNA inh) | E coli Lon conf active
CCc1ccc(NC(=O)[C@H](C)NC(=O)C2CCN(C(=O)[C@@H](NC(=O)OC(C)(C)C)C(C)C)CC2)cc1	none (no result: EBV gp42 inh)
c1ccc(CSc2nnnn2-c2ccc3c(c2)OCCO3)nc1	E coli Lon inh 30.5 | E coli Lon conf inactive
CC1CN(C(=O)CSc2nnc(-c3cccs3)n2N)CC(C)O1 (configuration not stated)	none (no result: EBV gp42 inh, MEX-5 binding)
CC1(C)CC(=O)C2=C(C1)Nc1ccccc1NC2c1ccc2c(c1)OCO2 (configuration not stated)	E coli Lon inh 36 | E coli Lon conf 16
Cc1c(N2C(=O)c3ccc(Br)cc3C2=O)c(=O)n(-c2ccccc2)n1C	none
NC(=O)c1cc(NC(=O)CCNS(=O)(=O)c2cccc(C(F)(F)F)c2)cc(C(N)=O)c1	none (no result: EBV gp42 inh)
COC(=O)CCC(=O)OC1(C)C(=O)C=C2C=C(C3CC3)N(C3CC3)C=C2C1=O (configuration not stated)	none
O=C(Cc1c(F)cccc1Cl)Nc1ccccc1-c1ccccc1	E coli Lon inh 20.2 (no result: EBV gp42 inh) | E coli Lon conf inactive
O=C1C(NS(=O)(=O)c2cccs2)=C(N2CCN(c3cccc(Cl)c3)CC2)C(=O)c2ccccc21	E coli Lon inh 19 | E coli Lon conf 32
C=C(CCO)C1=CCN(S(=O)(=O)C(C)(C)C)[C@H]1CCO	none (no result: EBV gp42 inh, MEX-5 binding, BCLXL inh, GLD-1 RNA inh)
C=CCOc1ccc(C2OC34CCCCC3C(C#N)(C#N)C2(C#N)C(=N)O4)cc1 (configuration not stated)	E coli Lon inh 31.3, MEX-5 binding -45.0, BCLXL inh 104.3, GLD-1 RNA inh 75.2 | E coli Lon conf 21.0
CCOc1ccc(CC(=O)OCc2cc(=O)n3cc(Br)ccc3n2)cc1	E coli Lon inh 42 (no result: MEX-5 binding) | E coli Lon conf inactive
O=C(Nc1cccc(S(=O)(=O)N2CCCCCC2)c1)C1CC(=O)N(c2ccc3c(c2)OCCO3)C1 (configuration not stated)	E coli Lon inh 22.3 (no result: EBV gp42 inh) | E coli Lon conf inactive
C#CC[N+](C)(C)CCN1C(=O)C2C(c3ccccc3)C=CC(c3ccccc3)C2C1=O (configuration not stated)	none
Cc1cc(C=O)c(O)cc1O	E coli Lon inh 37.2 (no result: EBV gp42 inh) | E coli Lon conf inactive
COc1ccc(C2=CC(c3sccc3C)n3nnnc3N2)cc1 (configuration not stated)	none

Compound activity as filed in PubChem.
